# Bioassay records (PubChem)
# MEP2-GFP yeast: yeast TOR pathway MEP2-GFP modulation | S. cerevisiae MEP2-GFP strain, flow cytometry GFP, 3 h; 100% = DMSO control level | GFP response vs DMSO, % at 10 µM | hit rate 0.51% among 330,000 | AID 2016;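 active = GFP response versus DMSO above a set limit, roughly screen mean plus 3 SD, cut at about 180% in these data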;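 also: median GFP fluorescence of the barcode-gated MEP2-GFP cells per well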
# CIT2-GFP yeast: alters CIT2-GFP fluorescence in TOR pathway yeast screen; hit rate 0.065% among 320,000; AID 2029; S. cerevisiae CIT2-GFP strain, flow cytometry, 3 h; 100 means same as DMSO wells; GFP response vs DMSO, % at 10 µM;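 active = GFP response relative to DMSO above a set limit, near the screen mean plus 3 SD, cut at about 150% in these data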;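 also: ratio of well median GFP fluorescence to mean of DMSO wells on the plate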
# AGP1 TOR yeast: alters AGP1-GFP fluorescence in TOR pathway yeast screen. S. cerevisiae AGP1-GFP multiplex flow cytometry, 3 h; GFP as percent of DMSO wells. GFP response vs DMSO, % at 10 µM. hit rate 0.02% among 320,000. AID 2066;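 active = GFP response relative to DMSO above a set limit, near screen average plus 3 SD, cut at about 150% in these data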;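 also: median GFP channel fluorescence of the gated AGP1 strain per well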
# RPL19A TOR yeast: modulators of TOR pathway RPL19A-GFP in S. cerevisiae; S. cerevisiae RPL19A-GFP strain, flow cytometry, 3 h; hits give low values; percent response vs DMSO, % at 10 µM; hit rate 0.3% among 330,000; AID 2025;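 active = percent response vs DMSO below 50%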;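 also: median channel GFP fluorescence of the barcoded RPL19A-GFP strain; ratio of sample median GFP to plate DMSO average so 100% = DMSO; lower means less RPL19A-GFP as with rapamycin TOR inhibition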
# LAP4 TOR yeast: modulators of TOR pathway LAP4-GFP in S. cerevisiae | S. cerevisiae LAP4-GFP multiplex, flow cytometry GFP, 3 h; median GFP as percent of DMSO wells | GFP response vs DMSO, % at 10 µM | hit rate 0.34% among 320,000;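 active = GFP response vs DMSO above a set limit, about the screen mean plus 3 SD, cut at about 150% in these data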
# LAP4 cherry2: yeast LAP4-GFP modulation, second cherry pick; shares compounds with LAP4 TOR yeast; S. cerevisiae LAP4-GFP strain, flow cytometry GFP, 3 h; GFP response vs DMSO, % at 10 µM; hit rate 20% among 590;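 active = GFP signal as percent of the solvent control above about 150%, meaning raised reporter expression, limit read from the data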;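 also: ratio of well median GFP fluorescence to plate DMSO mean so 100% = DMSO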
# MEP2 cherry2: yeast MEP2-GFP modulation, second cherry pick. AID 2622. S. cerevisiae MEP2-GFP strain, flow cytometry GFP, 3 h. hit rate 10% among 590. GFP response vs DMSO, % at 10 µM. shares compounds with LAP4 TOR yeast;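 active = GFP signal above 150% of the solvent control wells, that is a rise of more than half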;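 also: median channel GFP fluorescence of all gated yeast cells per well; ratio of median GFP to plate DMSO average so 100% = DMSO level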
# RPL19A GFP CP2: yeast RPL19A-GFP TOR reporter modulation, second cherry pick. S. cerevisiae RPL19A-GFP strain, flow cytometry GFP, 3 h; hits give low values; 100% means same as DMSO wells. GFP response vs DMSO, % at 10 µM. hit rate 3% among 590. AID 2623. shares compounds with LAP4 TOR yeast;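 active = under 65% GFP response relative to DMSO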;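 also: median GFP channel fluorescence per well over the all cells gate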
# CIT2 GFP CP2: yeast CIT2-GFP TOR reporter modulation, second cherry pick; shares compounds with LAP4 TOR yeast; S. cerevisiae CIT2-GFP strain, flow cytometry GFP, 3 h; DMSO control wells read 100%; GFP response vs DMSO, % at 10 µM; hit rate 8% among 590;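 active = GFP response vs DMSO above about 150%, limit read from the data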;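 also: median green fluorescence per well over all gated yeast cells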
# AGP1-GFP pick2: second confirmation of modulators of TOR reporter AGP1-GFP in yeast; 590 tested, under 10 active; shares compounds with LAP4 TOR yeast; S. cerevisiae AGP1-GFP strain, flow cytometry GFP, 3 h; percent response vs DMSO, % at 10 µM;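 active = over 150 percent of DMSO response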;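 also: median GFP channel fluorescence over all cells without mother daughter split; sample median GFP divided by mean DMSO control so 100% equals DMSO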
# Yeast autofluor: compound is autofluorescent in yeast s288c cells. S. cerevisiae s288c, 520 nm autofluorescence, flow cytometry, 3 h; hits give high values; zero means same as solvent-only cells. shares compounds with LAP4 TOR yeast. fluorescence change (kMESF span) at 33 µM. 610 tested, under 10 active;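 active = fluorescence span over the dose series, or activity score, above about 33, limit read from the data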
# s288c autofl DR: TOR screen hit shows autofluorescence in yeast s288c; shares compounds with LAP4 TOR yeast; S. cerevisiae s288c parental, compound autofluorescence, flow cytometry, 3 h; fluorescence change (span) at 33 µM; 110 tested, under 10 active;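 active = fluorescence change span, or the activity score built from it, above 25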
# TORC1 bypass: wildtype yeast growth loss with TORC1 bypass cells unaffected; shares compounds with LAP4 TOR yeast; S. cerevisiae BY4741 spot growth rating, 48-72 h; hits give low values; growth rating (0-3) at 30 µM; 120 tested, under 10 active; AID 504456;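 active = growth rating at most 1 for wild type yeast while the TORC1 bypass strain still grows fully, rated 3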
# Numbers without * were called inactive; . = no result given. A selection: hits, their analogues and other compounds. The true share with any hit is near 0.93%.
SMILES,MEP2-GFP yeast,CIT2-GFP yeast,AGP1 TOR yeast,RPL19A TOR yeast,LAP4 TOR yeast,LAP4 cherry2,MEP2 cherry2,RPL19A GFP CP2,CIT2 GFP CP2,AGP1-GFP pick2,Yeast autofluor,others
CCC(Oc1cc(Cl)ccc1Cl)C(=O)N1CCC2(CC1)OCCO2 (stereo not given),120.5,167.4*,121.5,107.9,102.6,98.1,101.5,100.4,100.7,102.0,.,
C[C@]12CCC3C(CC[C@H]4C[C@@H](O)CC[C@]34C)C1C[C@H](Br)[C@@H]2O (stereo not given in full),87.3,92.1,91.3,95.5,107.4,.,.,.,.,.,.,
Fc1ccc(C(OCCN2CCN(CCCc3ccccc3)CC2)c2ccc(F)cc2)cc1,99.2,86.6,87.9,75.8,207.6*,103.2,104.8,98.5,107.1,100.7,.,
CC1(C)OC(c2ccccc2)=C/C(=C/C=C2C(=O)NC(=S)NC2=O)O1,125.8,.,75.2,92.1,179.2*,.,.,.,.,.,4.49,
O=C(Nc1nccs1)c1c(O)c2c(n(Cc3ccco3)c1=O)CCCC2,90.7,120.1,117.8,94.1,108.8,.,.,.,.,.,.,
CCN1CCN(c2ccc(N)cc2)CC1,89.6,89.2,97.1,87.6,95.4,.,.,.,.,.,.,
COC(=O)C1=C(c2ccc(Cl)c(C(F)(F)F)c2)C[C@@H]2CC[C@H]1N2C(=O)N1CCC(O)(c2ccc(Cl)cc2)CC1,91.9,92.8,101.4,94.5,111.0,.,.,.,.,.,.,
Clc1ccc(NC2=NCCCS2)cc1Cl,98.3,97.5,97.0,94.5,99.9,.,.,.,.,.,.,
NS(=O)(=O)c1ccc(-c2ccc(C=C3C(=O)NC(=O)NC3=O)o2)cc1,104.1,87.5,81.1,90.1,113.0,.,.,.,.,.,.,
Nc1ccc2ccc3cccc[n+]3c2c1,224.3*,191.5*,111.2,119.5,147.6,.,.,.,.,.,14.7,
O=C1NC(=O)C(=Cc2ccc(SC3CCCCC3)o2)C(=O)N1,84.2,53.2,51.7,60.5,141.6,120.2,134.8,68.5,75.8,69.0,.,
CN(C)C(=S)SSC(=S)N(C)C,91.7,71.1,75.8,93.7,200.7*,128.8,106.5,95.0,109.7,93.5,.,
CCOc1ccc(N2C(=O)/C(=C/c3ccco3)C(=O)NC2=S)cc1,99.3,94.7,89.0,95.1,123.3,.,.,.,.,.,.,
CCN1CCN(c2ccc(N)cc2C)CC1,140.2,99.5,70.9,61.2,96.6,100.0,103.2,99.6,102.9,99.4,.,
C=CCC1(Nc2ccccc2)CC(C)N(C)CC1C (stereo not given),102.9,89.5,103.0,99.5,112.1,.,.,.,.,.,.,
C=C1C(O)[C@@H]2O[C@]3(CC[C@H](/C=C/C(C)[C@@H]4CC(C)=CC5(O[C@H](C[C@@](C)(O)C(=O)O)CCC5O)O4)O3)CC[C@H]2O[C@@H]1C(O)CC(C)[C@H]1OC2(CCCCO2)CCC1C (stereo not given in full),83.9,50.4,80.2,98.1,266.5*,268.3*,124.8,124.4,86.0,102.7,0.4,
O=c1oc2ccccc2c(O)c1[C@H]1c2ccc(O)cc2Oc2c1c(=O)oc1ccccc21,91.9,59.5,61.1,98.1,242.7*,.,.,.,.,.,0,
NC1=C([N+](=O)[O-])C(c2ccc3c(c2)OCO3)c2c(c3ccccc3oc2=O)O1 (stereo not given),103.7,96.0,100.5,98.9,105.0,.,.,.,.,.,.,
O=C(CCCOc1ccc(Cl)cc1Cl)N1CCC2(CC1)OCCO2,109.2,90.7,97.7,99.4,107.3,.,.,.,.,.,.,
C[n+]1c(-c2ccccc2)c2cc(N)ccc2c2ccc(N)cc21,96.1,84.9,82.0,92.8,90.1,.,.,.,.,.,.,
C=C1C(=O)O[C@@H]2C[C@@H](C)[C@H]3C=CC(=O)[C@]3(O)C[C@@H]12,206.9*,54.3,25.8,99.1,90.8,102.2,103.1,99.3,100.1,98.6,.,
CCOc1ccc(N2C(=O)/C(=C\c3cccs3)C(=O)NC2=S)cc1,83.2,45.4,62.3,52.2,103.0,168.3*,131.4,70.4,74.6,70.7,-0.4,
CC(C)CCCn1c(O)c(/C=C2/C=CC=N2)c(=O)[nH]c1=O,101.6,102.6,101.6,104.1,91.7,.,.,.,.,.,.,
C[C@H]1C[C@@H](C)C(=O)[C@@H]([C@H](O)CC2CC(=O)NC(=O)C2)C1,81.1,44.0,53.1,57.5,136.7,129.3,158.9*,74.3,87.6,73.8,1.3,s288c autofl DR=0.51;TORC1 bypass=0
